High-throughput results deposited in PubChem by National Center for Advancing Translational Sciences (NCATS).
ELG1 genotoxic: qHTS screen for small molecules that induce genotoxicity in human embryonic kidney (HEK293T) cells expressing luciferase-tagged ELG1. 330,000 tested, 1.3% active. AID 504466, 2011. HEK293T ELG1-luciferase reporter, luminescence, 16 h. Potency, µM (titrated, usually from 46 µM), for the others: top-dose activity change, positive = activation, actives largely listed as activators; also: % of control where 0% means no effect; nearly all actives have a fitted effect of over 60% in size
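ELG1-luciferase HEK293T cells, 2,000/well; compound pinned in; 16 hr, 37 °C, 5% CO2; ONE-Glo, 30 min RT; luminescence on CCD imager.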
Rab9 prom act: qHTS Assay for Rab9 Promoter Activators; Huh7 Rab9 promoter-luciferase reporter, luminescence, 24 h; Potency, µM (titrated, usually from 9.22 µM), for inactives: top-dose activation, negative = inhibition, actives largely listed as activators; 320,000 tested, 2.8% active; AID 485297, 2010; also: % of control where 0% means no effect; nearly all actives have a fitted effect of over 60% in size
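Luciferase signal after 10 min detection reagent at ambient indicates Rab9 promoter upregulation; stably transfected Huh7 cells were treated 24 h with compound in DMSO at 37 °C, 5% CO2.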
NPC1 promoter act: qHTS Assay for NPC1 Promoter Activators. Huh7 NPC1 promoter luciferase reporter, 24 h. Potency, µM (series often up to 9.22 µM), for inactives: at the top dose activation, usual class: activators. 320,000 tested, 2.4% active; also: % of control where 0% means no effect; nearly all actives have a fitted effect of over 60% in size
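Luminescence read-out of NPC1 promoter-driven luciferase in stably transfected Huh7 cells; compounds delivered in DMSO and left 24 h at 37C, 5% CO2, qHTS titration format.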
SMN2 splice enh: qHTS Assay for Enhancers of SMN2 Splice Variant Expression. HEK293 SMN2-luciferase splicing reporter, luminescence, 30-36 h. Potency, µM (top dose mostly 46.1 µM), for inactives: top-dose activity change, positive = activation, most hits filed as activators. 210,000 tested, 2.8% active. AID 1458, 2008; also: % of control where 0% means no effect; nearly all actives have a fitted effect of over 55% in size
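qHTS luciferase splicing reporter: luminescence rises when SMN2 exon 7 is included in transfected HEK293 cells. Compound exposure lasted 30-36 h at 37C, with 4.5 mM final sodium butyrate as control, followed by a ONE-Glo read.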
FLuc counter: qHTS profiling assay for firefly luciferase inhibitor/activator using purifed enzyme and Km concentrations of substrates (counterscreen for miR-21 project). purified FLuc, Km substrates, luminescence inhibition. Potency, µM (top dose mostly 57.5 µM), inactives show top-dose activity change, negative = inhibition, most hits filed as inhibitors. 360,000 tested, 6.9% active. AID 588342, 2011;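 also: plate controls were vehicle for no effect and reference inhibitor for full effect; nearly all actives have a fitted effect of over 55% in size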
Target sequence (P08659 whole entry, looked up): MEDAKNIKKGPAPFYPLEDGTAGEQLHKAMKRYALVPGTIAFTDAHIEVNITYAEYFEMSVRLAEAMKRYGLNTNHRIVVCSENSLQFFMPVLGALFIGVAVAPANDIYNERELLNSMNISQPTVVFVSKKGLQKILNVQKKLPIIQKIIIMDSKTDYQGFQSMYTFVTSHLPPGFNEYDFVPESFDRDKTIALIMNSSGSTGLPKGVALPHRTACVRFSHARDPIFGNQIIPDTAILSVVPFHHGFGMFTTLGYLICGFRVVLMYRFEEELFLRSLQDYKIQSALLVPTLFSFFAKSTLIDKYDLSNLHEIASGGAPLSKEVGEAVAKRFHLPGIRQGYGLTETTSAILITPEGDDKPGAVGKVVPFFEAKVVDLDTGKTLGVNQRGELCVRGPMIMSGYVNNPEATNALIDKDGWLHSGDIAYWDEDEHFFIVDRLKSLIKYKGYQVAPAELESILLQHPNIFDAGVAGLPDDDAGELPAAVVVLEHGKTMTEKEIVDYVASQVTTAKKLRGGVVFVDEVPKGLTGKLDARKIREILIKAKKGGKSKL
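Purified P. pyralis luciferase, 10 nM final, with Km-level 10 uM D-luciferin and 10 uM ATP in 50 mM Tris acetate pH 7.5, 10 mM Mg acetate, 0.01% Tween-20, 0.05% BSA; 6-point qHTS titration about 60 µM downward; luminescence read.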
* = called active by the depositor; ? = inconclusive; . = no result given; [ ] = another dose, or the depositor's remark. This is a sample that favours compounds with a hit; in the whole collection about 7.5% have one here. Calls follow the shape of the dose curve; as a rule, active = well fitted curve in the direction sought with a large enough effect; inconclusive = small, poorly fitted or top-dose-only effect, or another doubt; inactive = no such curve, though single readings can be large; an effect the other way counts as inactive or inconclusive. Potency is read from the fitted curve at half-maximal effect.

SMILES	ELG1 genotoxic	Rab9 prom act	NPC1 promoter act	SMN2 splice enh	FLuc counter
CCOc1ccccc1NC(=O)Nc1ccsc1C(=O)OC	0%	15%	-1%	.	?
Cc1cc(N/N=C/c2ccccc2)nc(NCc2ccccc2)n1	0%	3%	-2%	-4%	6µM*
Cc1ccc(-c2cc(C(=O)N3CCCC3)c3ccccc3n2)s1	15%	4%[1.84 µM]	18%	.	5.4µM*
Cn1c(=O)c2nc(SCC(=O)Nc3cc(Cl)ccc3Cl)n(C)c2n(C)c1=O	.	.	.	.	-5%
CCCOc1ccc(/C=N\NC(=O)CCc2n[nH]c(=O)[nH]c2=O)cc1OC	-1%	-6%	-5%	5%	-18%
O=C(Nc1ccc(NC(=O)c2cccs2)cc1)c1cccc(Br)c1	.	.	.	-2%	-1%
Cc1cccc(/N=C/c2c(O)[nH]c3ccccc23)n1	?	3.5µM*	?	?	4.3µM*
CC(=O)N=C1SC2CS(=O)(=O)CC2N1Cc1ccc(C)cc1 (configuration not stated)	-2%	-3%	1%	.	-1%
Cc1ccc(SC[C@H](c2ccccc2)N2CCN(CCc3ccccc3)CCC2=O)cc1	-4%	-2%	9%	.	27µM*
CC(C)(C)c1ccc(C(=O)NCCC(=O)N2CCCC2)cc1	21µM*	4µM*	2.2µM*	.	9.5µM*
O=C(Nc1nnc(-c2ccccc2F)s1)Nc1ccccc1F	11%	2µM*	?	?	6%
Cc1cc(/C=C2\SC(=S)NC2=O)c(C)[nH]1	?	9%	8%	19%	11µM*
CS(=O)(=O)c1ccc2nc(NC(=O)CN3CCOCC3)sc2c1	-7%	0%	-5%	.	5%
CCN(Cc1ccc2c(c1)OCO2)C(=O)/C=C/c1cccc(Br)c1	13%	2%	0%	.	-14%
CCNc1ccc(S(=O)(=O)N(C)C)cc1[N+](=O)[O-]	3%	-4%	1%	.	-2%
Cc1cc(OCc2cc(C(=O)N(C)C3CCOCC3)no2)cc(C)c1Cl	18%	4µM*	3.5µM*	.	21µM*
COc1ccc(C(=O)NC(=S)Nc2ccc(N3CCCC3)cc2)cc1	-4%	-9%	-1%	-11%	5%
Nc1ccc(NC(=O)NC2CCCCC2)cc1	?	?	24%	.	?
O=C(COc1ccc(F)cc1)Nc1nc2c(s1)CCCC2	?	?	?	.	27µM*
C[C@H](NC(=O)c1nc[nH]c1C(=O)NCc1ccc(CNC(=O)OC(C)(C)C)cc1)C(=O)OCc1ccccc1	3%	.	.	.	.
CC(C)C(=O)Nc1ccc(NC(=O)c2ccccn2)cn1	?	0.56µM*	0.71µM*	.	6.7µM*
Cc1nccn1-c1ccc(C(F)(F)F)cc1[N+](=O)[O-]	-2%	1%	-4%	-14%	5%
Cc1cccc(-c2nnc(-c3cccc(NC(=O)Cc4cccs4)c3)o2)c1	0%	-2%	2%	27%	12µM*
CC(=O)Nc1ccc(-c2csc(Nc3cc(C)ccn3)n2)cc1	-14%	11%	?	-58%	15µM*
Cc1ccc(CCNC(=O)c2cccc(N3CCCC3=O)c2)cc1	12%	29%	18%	.	?
SMILES	ELG1 genotoxic	Rab9 prom act	NPC1 promoter act	SMN2 splice enh	FLuc counter
CC(C)(C)c1ccc(C(=O)Nc2onc3c2CCCC3)cc1	.	.	.	11µM*	0.34µM*
CN(c1cccc(Cl)c1)S(=O)(=O)c1cccc(C(=O)Nc2nc3ccccc3[nH]2)c1	-15%	-4%	1%	-96%	-17%
O=C(Nc1ccc(N2CCCCC2)cc1)c1ccc2c(c1)OCCO2	3%	1.4µM*	?	-24%	1.7µM*
CCOC(=O)C1=C(O)/C(=C/c2ccc(CNC(=O)C(=O)Nc3ccc(C)cc3)o2)N=C1C	?	11%	8%	-12%	7.6µM*
Cn1c(CO)nc2cc(N)ccc21	-1%	0%	0%	.	17µM*
O=C(COc1cccc2ccccc12)NNC(=O)c1cnccn1	-2%	-17%	-3%	4%	-2%
